Experiments:
ETS1 [1] = target: T1, ETS1 (UniProt P14921); assay: ETS1 binding intensity (PBM fluorescence), ETS1 alone (arbitrary fluorescence units); higher = stronger binding; settings: ETS1 concentration 1 nM; RUNX1 concentration 0 nM
T1 sequence: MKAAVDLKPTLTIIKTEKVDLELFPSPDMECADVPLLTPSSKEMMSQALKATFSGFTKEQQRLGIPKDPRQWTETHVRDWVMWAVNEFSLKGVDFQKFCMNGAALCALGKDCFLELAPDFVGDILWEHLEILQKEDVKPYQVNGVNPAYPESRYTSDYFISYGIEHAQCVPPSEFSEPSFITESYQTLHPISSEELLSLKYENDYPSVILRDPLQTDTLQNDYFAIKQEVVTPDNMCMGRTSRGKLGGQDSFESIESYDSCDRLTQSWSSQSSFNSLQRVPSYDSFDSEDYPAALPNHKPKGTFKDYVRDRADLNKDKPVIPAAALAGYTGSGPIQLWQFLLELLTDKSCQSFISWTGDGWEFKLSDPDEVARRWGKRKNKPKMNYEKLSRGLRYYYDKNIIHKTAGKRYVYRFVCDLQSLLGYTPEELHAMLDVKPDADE

RUNX1 = RUNX1 (UniProt Q01196); assay: RUNX1 binding intensity (PBM fluorescence), RUNX1 alone (arbitrary fluorescence units); higher = stronger binding; settings: RUNX1 concentration 2 nM; ETS1 concentration 0 nM
RUNX1, sequence (Q01196 whole entry): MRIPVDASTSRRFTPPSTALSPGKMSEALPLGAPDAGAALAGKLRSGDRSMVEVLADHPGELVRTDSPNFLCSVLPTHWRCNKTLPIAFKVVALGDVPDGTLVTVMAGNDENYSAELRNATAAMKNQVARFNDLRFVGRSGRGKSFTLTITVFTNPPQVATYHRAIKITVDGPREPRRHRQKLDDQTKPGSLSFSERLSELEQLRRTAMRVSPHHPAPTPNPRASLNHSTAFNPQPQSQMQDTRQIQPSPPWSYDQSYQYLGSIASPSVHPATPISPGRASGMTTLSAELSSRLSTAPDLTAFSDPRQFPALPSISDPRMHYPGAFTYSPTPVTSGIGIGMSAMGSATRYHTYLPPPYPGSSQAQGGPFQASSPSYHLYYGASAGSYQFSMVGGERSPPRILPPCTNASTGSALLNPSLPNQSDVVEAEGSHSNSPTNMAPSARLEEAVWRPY
Protocol: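 Cooperative gcPBM on 36-bp genomic probes with neighbouring ETS1 and RUNX1 sites. Recombinant human RUNX1 (2 nM) was incubated alone or with ETS1 (25 nM) and detected with anti-RUNX1 antibody plus Alexa488 secondary. Values are medians over 4 replicate spots; the RUNX1+ETS1 data were normalised to the RUNX1-only data. The probes sit in constant array flanks that are not printed.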

ETS1 [2] = target: T1, ETS1; assay: ETS1 binding intensity (PBM fluorescence) in presence of RUNX1, normalised to ETS1-only experiment (arbitrary fluorescence units); higher = stronger binding; settings: ETS1 concentration 1 nM; RUNX1 concentration 25 nM
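For RUNX1 binding intensity (PBM fluorescence), RUNX1 alone in this document: Full-length recombinant human RUNX1 bound to double-stranded 36-bp genomic probes on a high-density microarray, scored as Alexa488 fluorescence per spot via anti-RUNX1 antibody, median of four replicate spots.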

Sequence | ETS1 binding intensity (ETS1 [1]) | RUNX1 binding intensity (RUNX1) | ETS1 binding intensity (ETS1 [2])
GCGACCCGACCCGGCGGAAACCACCTCGACAGCCTC | 915 | 953 | 1000
CCAACGAGCACTTCCGCTTCCCGCAGCTCCAGCGGC | 2400 | 914 | 4270
AGCGCCGGAAGTGTGTCTGCGTAAAACTGCGGCTCG | 3490 | 740 | 3720
CACCTCACAGCCCGGATACAAACCGCCTACCCGCCC | 780 | 1300 | 980
CCATCCAGGAAGCTTATGGTGCGACCGCAGTGTGCC | 508 | 908 | 1880
CGACCGGAACCACTCTGAGGCGCTGCCGCAGACACC | 533 | 919 | 583
ATAAACAGGAAGCTGAGTATGTGACCACAGACATTC | 1670 | 840 | 5200
CACGCCTGCGGAAGATGAAAACCACACGTCATGCAG | 448 | 960 | 803
TCCACATCCTGCTCCTCGGGTTTGCGGCGAGGACTC | 593 | 809 | 1010
TTGGTCAGCCTGCTTCCGGCTGTGGCTTCAGTTAGT | 1770 | 774 | 1920
ATGTCCCCAGGAGGATGTGGTGTGTCCACAGGAGGA | 759 | 742 | 1650
AGGAGCCGGAAGTCCCGCCCACGCACCCCCCGCAGG | 5260 | 857 | 8270
GATCCCCCTCCTCCATCCTGTGGCTTCGGGTTGCCG | 482 | 819 | 420
ACCCTACTTCCGTTGCTGTGTTGCGGAGGTGACCTA | 1210 | 844 | 1240
GCGCTACAGGAACTTCCTGCGCGGTTGCTGTCGTTG | 1360 | 702 | 1570
